Most compounds without a hit are left out; they make up all but 2.5% or so of the library.
Mcl-1 Bim block: inhibitors of Bim peptide binding to Mcl-1, primary screen, biochemical, bead-based flow cytometry, multiplex; Induced myeloid leukemia cell differentiation protein Mcl-1 (Homo sapiens), Q07820; hit rate 0.1% among 190,000; inhibition, % at 10 µM; Bim peptide-Mcl-1 binding; in the data active means inhibition above about 40%;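 further: 0% = no compound tracer wells and 100% = peptide blocker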
Target sequence (Q07820 whole entry, looked up): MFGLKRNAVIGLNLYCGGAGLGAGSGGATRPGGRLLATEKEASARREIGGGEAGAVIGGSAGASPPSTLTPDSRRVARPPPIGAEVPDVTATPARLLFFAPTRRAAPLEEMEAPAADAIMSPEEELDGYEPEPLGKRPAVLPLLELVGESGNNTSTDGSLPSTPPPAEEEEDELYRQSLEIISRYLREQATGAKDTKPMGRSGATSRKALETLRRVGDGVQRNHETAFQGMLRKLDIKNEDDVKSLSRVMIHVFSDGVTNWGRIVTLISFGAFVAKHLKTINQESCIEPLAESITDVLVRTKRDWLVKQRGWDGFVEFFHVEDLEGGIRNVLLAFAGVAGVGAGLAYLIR
Mcl1-Noxa inh: Mcl-1/Noxa binding inhibitors, primary screen, biochemical, TR-FRET, 1536-well; Induced myeloid leukemia cell differentiation protein Mcl-1 (Homo sapiens), Q07820; TR-FRET Mcl-1/Noxa peptide binding, 2 h; inhibition, % at 21.7 µM; hit rate 1.5% among 220,000;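 active means compounds that cut the protein-peptide binding signal by more than 50% relative to plate controls in a single-dose test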;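 further: His-tagged Mcl-1 with rhodamine Noxa BH3 peptide and terbium anti-His antibody; 0% = Mcl-1 plus Noxa peptide wells and 100% = peptide-only wells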
Mcl1-Bid inh: Mcl-1/Bid binding inhibitors, primary screen, biochemical, TR-FRET, 1536-well. inhibition, % at 21.7 µM. Induced myeloid leukemia cell differentiation protein Mcl-1 (Homo sapiens), Q07820. hit rate 0.97% among 220,000. AID 1021, 2008. TR-FRET Mcl-1/Bid-Dy647 peptide binding;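 active means compounds that cut the binding signal by more than half at the single screening dose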;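 further: His-tagged Mcl-1 with europium anti-His antibody binding Bid BH3 peptide; 0% = Mcl-1 plus peptide wells and 100% = peptide-only wells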
MCL1-BIM inh: inhibitors of MCL1 binding to BIM-BH3, primary screen, biochemical, fluorescence polarization. GST-MCL1 / FITC-Bim-BH3 fluorescence polarization. hit rate 0.68% among 320,000. inhibition, % at 10.9 µM. Induced myeloid leukemia cell differentiation protein Mcl-1 (Homo sapiens), Q07820;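 active means inhibition above the mean inhibition of all tested compounds plus 3 SD, set per campaign, cut at about 40% in these data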;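 further: 0% = DMSO wells and 100% = unlabeled Bim-BH3 peptide control; higher means more loss of mP so more displacement of Bim peptide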
14-3-3 Bad PPI: inhibitors of 14-3-3 zeta/Bad binding, primary screen, biochemical, TR-FRET, bovine 14-3-3 zeta; AID 781, 2007; hit rate 0.71% among 220,000; inhibition, % at 21.7 µM; TR-FRET 14-3-3zeta/Dy647-pBad peptide displacement, 1 h; 14-3-3 protein zeta/delta (Bos taurus), P63103;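 active means inhibition above about 70%, limit read from the data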;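 further: 0% = full 14-3-3 plus peptide FRET controls and 100% = background without 14-3-3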
Target sequence (P63103 whole entry, looked up): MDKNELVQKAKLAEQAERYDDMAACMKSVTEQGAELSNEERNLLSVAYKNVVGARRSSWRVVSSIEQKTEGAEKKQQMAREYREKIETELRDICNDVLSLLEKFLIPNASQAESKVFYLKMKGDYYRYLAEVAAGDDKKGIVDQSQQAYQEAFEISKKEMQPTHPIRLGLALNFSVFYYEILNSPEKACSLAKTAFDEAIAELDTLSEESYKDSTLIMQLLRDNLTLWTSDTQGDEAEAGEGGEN
* hit, by the source's call; [ ] = remark or other dose.

Results for N#Cc1c(=O)c2nc(NCCCO)ncc2n2c(=O)c3ccccc3[nH]c12 ?
Mcl-1 Bim block: -1; Mcl1-Noxa inh: 25; Mcl1-Bid inh: -24; MCL1-BIM inh: 13; 14-3-3 Bad PPI: -16

What do the screens show for `Cc1nc2ccccc2c(=O)n1/N=C/c1ccccc1OC(F)F`?
MCL1-BIM inh: -4

How did COc1ccc(-c2nn(-c3ccccc3)cc2/C=C(\C#N)C(N)=O)cc1[N+](=O)[O-] do in these assays?
Mcl-1 Bim block: -1; Mcl1-Noxa inh: 16; Mcl1-Bid inh: 39; MCL1-BIM inh: 2; 14-3-3 Bad PPI: 56

How did CCN1CCc2c(sc(NC(=S)NC(=O)c3ccccc3)c2C#N)C1 do in these assays?
Mcl-1 Bim block: 2; Mcl1-Noxa inh: 29; Mcl1-Bid inh: 17; MCL1-BIM inh: -9; 14-3-3 Bad PPI: 79*

What do the screens show for `CCOC(=O)c1ccc(NC(=O)CC2S/C(=N/N=C/c3c[nH]c4ccccc34)NC2=O)cc1` (configuration not stated)?
Mcl1-Noxa inh: 61*; Mcl1-Bid inh: 63*; MCL1-BIM inh: 0; 14-3-3 Bad PPI: 27

What do the screens show for `CCOC1=C/C(=C/c2c(N)n3nc(-c4ccccc4)sc3nc2=O)C=CC1=O`?
Mcl-1 Bim block: -1; Mcl1-Noxa inh: 89*; Mcl1-Bid inh: -33; 14-3-3 Bad PPI: 11

Results for CCOC(=O)c1c(-c2ccco2)csc1NC(=O)CSc1nnc(N)s1 ?
Mcl-1 Bim block: 0; Mcl1-Noxa inh: 30; Mcl1-Bid inh: 80*; MCL1-BIM inh: 9; 14-3-3 Bad PPI: 0

What do the screens show for `CCOc1ccc(NC(=O)CC2C(=O)N(c3ccc(OC)cc3)C(=O)N2CCc2ccc(OC)c(OC)c2)cc1` (configuration not stated)?
Mcl-1 Bim block: -3; Mcl1-Noxa inh: 16; Mcl1-Bid inh: -11; MCL1-BIM inh: -11; 14-3-3 Bad PPI: -15

Results for CCOC(=O)C1(Cc2cccc(OC)c2)CCN(Cc2cc(OC)ccc2OC)CC1 ?
Mcl-1 Bim block: 1; Mcl1-Noxa inh: 9; Mcl1-Bid inh: -19; MCL1-BIM inh: 1; 14-3-3 Bad PPI: 80*

How did Cn1ccnc1SCC(=O)Nc1nc2ccccc2s1 do in these assays?
Mcl-1 Bim block: -1; Mcl1-Noxa inh: 18; Mcl1-Bid inh: -17; MCL1-BIM inh: 5; 14-3-3 Bad PPI: -3

How did CCc1ccc(S(=O)(=O)/N=C2/C=C(Sc3ncn[nH]3)C(=O)c3ccccc32)cc1 do in these assays?
Mcl-1 Bim block: 1; Mcl1-Noxa inh: 101*; Mcl1-Bid inh: 40; MCL1-BIM inh: 32; 14-3-3 Bad PPI: 84*[fluorescence artefact?]

Results for COc1ccccc1C1C(C(N)=O)=C(C)Nc2nc(-c3ccccc3Cl)nn21 (configuration not stated) ?
Mcl-1 Bim block: -2; Mcl1-Noxa inh: -14; Mcl1-Bid inh: -7; MCL1-BIM inh: 2; 14-3-3 Bad PPI: 5

What do the screens show for `COc1cc(/C=C2\CC/C(=C\c3cc(OC)c(OC)c(OC)c3)C2=O)cc(OC)c1OC`?
Mcl-1 Bim block: -1; Mcl1-Noxa inh: 26; Mcl1-Bid inh: -2; MCL1-BIM inh: -12; 14-3-3 Bad PPI: 17

Results for NCCCC[C@H](NC(=O)C1CCNCC1)c1nnc(CN)o1 ?
Mcl-1 Bim block: 0; Mcl1-Noxa inh: 35; Mcl1-Bid inh: 90*; MCL1-BIM inh: 6; 14-3-3 Bad PPI: -6

What do the screens show for `CCN(Cc1ccccc1)c1ccc(/C=N/N2CCOCC2)cc1`?
Mcl-1 Bim block: -1; Mcl1-Noxa inh: 64*; Mcl1-Bid inh: -46; MCL1-BIM inh: 10; 14-3-3 Bad PPI: -22

How did COc1c(Cl)cc(C(=O)NN)cc1Cl do in these assays?
Mcl-1 Bim block: -2; Mcl1-Noxa inh: 7; Mcl1-Bid inh: -24; MCL1-BIM inh: -1; 14-3-3 Bad PPI: -6

Results for COc1ccccc1CNS(=O)(=O)c1csc(C(N)=O)c1 ?
MCL1-BIM inh: 6

Results for COC(=O)/C=c1/sc2nc3ccccc3n2c1=O ?
Mcl-1 Bim block: -17; Mcl1-Noxa inh: -20; Mcl1-Bid inh: 11; MCL1-BIM inh: 1; 14-3-3 Bad PPI: 3

How did CCNC(=O)N1c2ccc(OCC)cc2C(C)=CC1(C)C do in these assays?
Mcl-1 Bim block: 29; Mcl1-Noxa inh: 2; Mcl1-Bid inh: -26; MCL1-BIM inh: 45*; 14-3-3 Bad PPI: -10

How did N#Cc1cc2c(nc1SCc1ccccc1)CCCC2 do in these assays?
Mcl-1 Bim block: -3; Mcl1-Noxa inh: inactive; Mcl1-Bid inh: -25; MCL1-BIM inh: 1; 14-3-3 Bad PPI: -33

How did Cc1c(C(=O)OCc2ccccc2)[nH]c2c1C(=O)CC(c1ccco1)C2 (configuration not stated) do in these assays?
Mcl-1 Bim block: -1; Mcl1-Noxa inh: 61*; Mcl1-Bid inh: 72*; MCL1-BIM inh: 10; 14-3-3 Bad PPI: 1

How did CNS(=O)(=O)c1cn(CC(=O)NCc2ccccc2OC)cc1S(=O)(=O)NC do in these assays?
MCL1-BIM inh: -3

What do the screens show for `Cc1cc2ccccn2c1C(=O)c1ccc(N/N=C/c2ccc(C(=O)O)cc2)c([N+](=O)[O-])c1`?
Mcl1-Noxa inh: 93*; Mcl1-Bid inh: 73*; 14-3-3 Bad PPI: 73*

What do the screens show for `N=c1c(C(=O)NCc2ccc3c(c2)OCO3)cc2c(=O)n3ccccc3nc2n1Cc1cccnc1`?
Mcl-1 Bim block: -4; Mcl1-Noxa inh: 74*; Mcl1-Bid inh: 50; MCL1-BIM inh: 4; 14-3-3 Bad PPI: 45

Results for CCOC(=O)c1cc(-c2ccccc2)n(CC(=O)N2CCCC2)c1C ?
Mcl-1 Bim block: -1; Mcl1-Noxa inh: 7; Mcl1-Bid inh: 94*; MCL1-BIM inh: 2; 14-3-3 Bad PPI: 8

How did COc1ccc2c(c1)nc(SCC(=O)c1cccs1)n2C do in these assays?
Mcl-1 Bim block: 1; Mcl1-Noxa inh: 14; Mcl1-Bid inh: -2; MCL1-BIM inh: -6; 14-3-3 Bad PPI: 71*

Results for COC(=O)C1=C(C)NC(=O)NC1c1c(O)ccc2ccccc12 (configuration not stated) ?
MCL1-BIM inh: -9

What do the screens show for `COc1ccc2oc(-c3ccc(C)c(NC(=O)CSc4ccc(Cl)cc4)c3)nc2c1`?
Mcl-1 Bim block: -2; Mcl1-Noxa inh: 35; Mcl1-Bid inh: 54*; MCL1-BIM inh: 2; 14-3-3 Bad PPI: 38

How did CCOC(=O)c1c2ccc(OCC(=O)N/N=C/c3ccc(C)cc3)cc2n2ccccc12 do in these assays?
Mcl-1 Bim block: 0; Mcl1-Noxa inh: 41; Mcl1-Bid inh: 73*; MCL1-BIM inh: 4; 14-3-3 Bad PPI: 41

What do the screens show for `CCOC(=O)C1CCCN(Cc2ccc3c(c2)OCO3)C1` (configuration not stated)?
Mcl-1 Bim block: -2; Mcl1-Noxa inh: 36; Mcl1-Bid inh: 33; MCL1-BIM inh: 2; 14-3-3 Bad PPI: 75*

What do the screens show for `COCc1nc2ccccc2n1Cc1ccccc1`?
Mcl-1 Bim block: 1; Mcl1-Noxa inh: -14; Mcl1-Bid inh: -10; MCL1-BIM inh: -3; 14-3-3 Bad PPI: -5
